Source: PubChem
Most compounds without a hit are left out; they make up all but 4.7% or so of the library.
D1 potentiator: enhances dopamine response at the human D1 receptor; HEK293 TREx D1 cells, calcium flux, dopamine EC20 potentiation; potentiation, % at 10 µM; 360,000 tested, 0.036% active; AID 504651; in the data active = potentiation above about 30%; note: 0% is about no effect
Target sequence (P21728 whole entry, looked up): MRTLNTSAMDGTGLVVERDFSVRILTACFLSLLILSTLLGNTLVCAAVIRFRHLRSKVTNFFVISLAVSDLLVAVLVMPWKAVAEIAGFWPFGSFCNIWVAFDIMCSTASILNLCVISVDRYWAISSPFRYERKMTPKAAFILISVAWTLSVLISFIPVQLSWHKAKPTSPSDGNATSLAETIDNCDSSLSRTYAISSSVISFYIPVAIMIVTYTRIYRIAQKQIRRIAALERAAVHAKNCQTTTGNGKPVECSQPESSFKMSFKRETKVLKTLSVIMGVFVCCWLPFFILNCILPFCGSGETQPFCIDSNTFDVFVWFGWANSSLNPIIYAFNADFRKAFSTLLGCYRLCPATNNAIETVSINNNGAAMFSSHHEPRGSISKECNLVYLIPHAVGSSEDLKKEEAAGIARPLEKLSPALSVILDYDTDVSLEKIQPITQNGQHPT
TRHR enhancer: allosteric enhancers of human TRH receptor; P34981; TRHR cells, fluo-8 calcium fluorescence, EC20 TRH enhancement; enhancement, % at 2 µM; 360,000 tested, 0.66% active; AID 493056; in the data active = enhancement above about 30%; note: 0% is about no effect
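TRHR-expressing cells loaded with fluo-8 calcium dye were read kinetically (ex 480/em 530) during compound addition, then stimulated with an EC20 of TRH (10 nM final). Enhancement of the Gq-mediated intracellular calcium response was scored.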
D1 antag: human D1 dopamine receptor antagonism; P21728; HEK293 TREx D1 cells, calcium flux, dopamine EC80; active compounds read low; activity change, negative = inhibition, % at 10 µM; 360,000 tested, 3.2% active; in the data active = activity change below about -30%; note: % is set by controls: 0 for no effect and ±100 for the full control effect
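Kinetic fluorescence of a calcium dye serves as the read-out. D1-expressing Hek293 Trex cells, induced overnight at 30 C, are exposed to compound for 180 s before an EC80 dopamine addition, then read 180 s further.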
TRHR ag: activates the human TRH receptor | P34981 | TRHR cells, calcium flux fluo-8, FDSS agonist mode | activation, % at 2 µM | 360,000 tested, 0.18% active; note: 0% is about no effect
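Fluo-8-loaded TRHR cells; 10 s baseline, compound added, kinetic Ca2+ fluorescence read 1/s, agonist mode.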
D1 ag: human D1 receptor agonism; P21728; HEK293 T-REx D1 cells, calcium flux, agonist mode; activation, % at 2 µM; 360,000 tested, 1% active; AID 504660; note: 0% is about no effect
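Inducible HEK293 T-REx D1 cells, force-coupled to calcium signalling, were plated at 4000 cells/well with tetracycline and held overnight at 30 C. After no-wash calcium dye loading, compound-evoked calcium rise over 180 s flagged agonists.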
The depositor's hits bear a star; nt = no result given; ! = a repeat was not active. Cut-off read from the data, not from the text of the source, unless noted: active = activation above about 30%; inactive = the rest.

SMILES	D1 potentiator	TRHR enhancer	D1 antag	TRHR ag	D1 ag
CC(C)(C)C1CCC(OCC(O)CN2CCCC2)CC1 (centres undefined)	4.8	7.6	8.8	-0.2	33.2*
Cc1ccc(-n2nc3c(c2NC(=O)c2ccc(OC(C)C)cc2)CS(=O)C3)cc1 (centres undefined)	-6.2	0.2	-2.2	-0.5	2.3
O=C(COC(=O)c1cc([N+](=O)[O-])ccc1N1CCOCC1)Nc1ccccc1OC(F)F	-12.4	-2.4	-30.8*	-0.3	5.7
CCOCCCNC(=O)c1ccc2c(=O)n(CCc3ccccc3)c(=O)[nH]c2c1	-1.2	-1.3	-38.8*	0.4	-0.2
COc1cc(C)nc(N(C)C(C)=O)n1	4.3	0.3	-34.0*	1.1	3.1
CCN(C(=O)Cn1nc(C)n2c(cc3cc(C)ccc32)c1=O)c1ccccc1	-5.5	1.3	-42.7*	-0.6	0.5
CCCCCCCCC1=NCCc2c1[nH]c1ccccc21	-10.9	6.0	-13.5	0.8	38.2*
OCCNCCCOc1ccc(Cl)cc1Br	-7.8	2.5	-1.0	2.1	3.7
COC(=O)Nc1ccc(Cc2ccncc2)cc1	-3.5	-4.2	12.6	-0.1	4.7
CC1(C)CC(=O)C(C(c2ccco2)C2C(=O)CC(C)(C)CC2=O)C(=O)C1	-2.2	38.6*	3.2	0.1	5.0
COC(=O)C(Sc1nc(C)cc(C)c1C#N)c1ccccc1 (centres undefined)	-7.2	-5.0	-32.4*	-0.7	6.0
CCN(C(=O)COC(=O)c1ccc(OCc2c(C)noc2C)cc1)c1ccccc1	3.2	0.5	6.7	0.3	1.8
CCc1c(C#N)sc(C(N)=O)c1CC	0.8	4.2	-58.4*	0.4	-0.4
O=C(NCC1OCCc2ccccc21)c1ccc(NC(=O)c2ccccc2Cl)cc1 (centres undefined)	-4.4	-2.1	-37.0*	0.8	11.7
Fc1ccc(CNCc2ccco2)cc1	-0.5	9.9	-5.6	-2.1	10.0
O=S(=O)(Nc1ccc(Cl)cc1)c1ccc(NS(=O)(=O)c2ccc3c(c2)OCCO3)cc1	-2.3	3.5	-10.6	2.1	61.2*
COc1c(C)cc(Br)cc1C(=O)Nc1ccc(S(N)(=O)=O)cc1	-5.5	-2.5	-60.7*	-1.4	1.4
COc1ccc(/C=C(\C#N)C(=O)NCc2cccs2)cc1OC	0.5	26.2	-34.4*	-1.1	0.5
O=C(c1cnc2c(c1)COc1ccccc1-2)c1ccccc1O	0.0	2.6	2.2	-0.9	2.5
CCN1C(=O)/C(=C/c2ccc(N3CCCC3)cc2)NC1=S	10.5	17.8	-52.5*	110.6*	241.7*
COc1ccc(-c2cc(C(F)(F)F)n3nc(C(=O)N4CCCCC4)cc3n2)cc1	-2.8	-4.8	-10.8	0.4	0.4
Cc1ccc2c(=O)cc(C(=O)Nc3sc4c(c3C(=O)NCc3ccco3)CCC4)oc2c1C	0.9	-0.9	-18.0	-0.2	3.5
O=C(C1COc2ccccc2O1)N(Cc1cccnc1)c1nc2ccc(Cl)cc2s1 (centres undefined)	-1.9	-0.5	nt	0.4	3.5
N#Cc1nc(COc2ccccc2Cl)oc1N1CCCC1	-2.6	-10.0	-30.8*	-1.2	2.2
O=C(O)CC1SC(=Nc2ccc(O)cc2)NC1=O (centres undefined)	0.3	2.4	-31.1*	-0.2	2.7
SMILES	D1 potentiator	TRHR enhancer	D1 antag	TRHR ag	D1 ag
N#CC(C#N)=C1C=CC=CN1/C(=C\c1ccccc1Cl)C(=O)c1ccccc1	-12.6	-10.7	-50.5*	1.7	2.7
CCN(CC)c1ccc2cc(C(=O)Nc3cccnc3N3CCOCC3)c(=O)oc2c1	4.7	8.7	-4.2	3.7	9.3
Cc1ccc(NC(=O)COC(=O)c2ccc(S(=O)(=O)N3CCCCC3)cc2)cc1	-13.4	-3.7	1.9	0.4	3.0
Cc1cc(CNC(=O)C2CCC(=O)N(Cc3cccc(C(F)(F)F)c3)C2)no1 (centres undefined)	1.4	31.5*	4.7	0.2	1.0
C/C(=N/NC(=O)c1ccc(Cl)s1)c1cccnc1	-11.4	21.6	-48.3*	1.7	7.3
CC(=O)c1c(N=CN(C)C)nc(C)nc1-c1ccccc1	-3.4	7.3	17.4	-0.2	0.1
COc1cc2ccccc2cc1C(=O)Nc1ccc2oc(-c3cc(Br)ccc3Cl)nc2c1	0.8	-1.6	-6.6	-0.8	-1.3
CCC(C)NC(=O)Cn1nc(C(F)(F)F)c2c1CCCC2 (centres undefined)	-8.8	-0.2	-37.9*	-0.2	-0.5
C=CCNc1ncnc2c1[nH]c1ccccc12	-3.8	3.1	-1.1	-0.5	7.0
Cc1cccc(NC(=O)C(NS(=O)(=O)c2ccc3c(c2)oc(=O)n3C)C(C)C)c1 (centres undefined)	6.4	2.4	4.2	-0.2	0.5
